# Screening results (PubChem)
# HT1080-NT tox: kills 2HG-producing HT-1080-NT fibrosarcoma cells; Potency, µM (doses to about 46.1 µM), inactives show at the highest dose activity, negative = less viability, hits mostly cytotoxic; HT-1080-NT fibrosarcoma viability, CellTiter-Glo ATP luminescence, 48 h; 360,000 tested, 1.6% active;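 further: NT is the 2HG producing partner of a matched IDH1 knockdown line; 0% = DMSO-treated cells and -100% = media-only wells without cells; nearly all actives have a fitted effect of over 55% in size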
#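 Toxicity toward the 2HG-producing NT line was scored as %Activity, normalised to DMSO and no-cell wells, from CellTiter-Glo luminescence after 48 hours' treatment.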
# KB-V1 cytotox: kills drug-selected multidrug resistant KB-V1 cells; KB-V1 MDR cells viability, CellTiter-Glo, 72 h; Potency, µM (series often up to 46.1 µM), usual class: cytotoxic; 400,000 tested, 3.4% active; AID 1347076; further: nearly all actives have a fitted effect of over 60% in size
#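 Cells of the MDR subline KB-V1 are plated, dosed with compound at multiple concentrations, and incubated 72 h at 37 degrees C; CellTiter-Glo is then added and luminescence read after 10 min.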
# TDP1 cell noCPT: qHTS for Inhibitors of human tyrosyl-DNA phosphodiesterase 1 (TDP1): qHTS in cells in absence of CPT; DT40 Tdp1-/- hTDP1 cells, no CPT, ATP luminescence, 48 h; AID 686978, 2013; Potency, µM (top dose mostly 46.2 µM), for inactives: at the highest dose activity change, negative = growth inhibition, most hits filed as inhibitors; 420,000 tested, 15% active; further: nearly all actives have a fitted effect of over 55% in size
#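 Camptothecin absent (DMSO only). Human TDP1-complemented DT40 knockout cells, 400 cells/well, 37 °C for minimum 48 hr; ATP measured via CellTiter-Glo, 30 min dark incubation, luminescence.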
# KB-3-1 tox: KB-3-1 parental cell cytotoxicity | Potency, µM (series often up to 46.1 µM), most hits filed as cytotoxic | AID 1347075 | KB-3-1 viability, CellTiter-Glo ATP luminescence, 72 h | 400,000 tested, 1.4% active; further: nearly all actives have a fitted effect of over 60% in size
#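 Screening of KB-3-1 cells (DMEM, 10% FBS, phenol-red free) ran from lowest to highest compound concentration; after 72 h at 37 °C viability was read luminescently and curves fitted.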
# HT1080 IDH1KD tx: HT-1080 IDH1 knockdown cell toxicity (counter line); HT-1080 IDH1 knockdown viability, ATP luminescence, 48 h; Potency, µM (series often up to 46.1 µM), for the others: top-dose activity, negative = toxicity, usual class: cytotoxic; 360,000 tested, 2% active;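 further: 0% = DMSO wells and -100% = cell-free medium wells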
#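 IDH1KD HT-1080 cells, 750/well, RPMI + 5% FBS; compound pinned after 2 h settling; 48 h, 37 °C; CellTiter-Glo luminescence; % activity normalised to DMSO and no-cell wells; curves fitted, classed by r2 and efficacy.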
# TDP1 cell CPT: DT40-hTDP1 cell growth loss with CPT | chicken DT40 Tdp1-/-;hTDP1 cells + 20 nM CPT, ATP luminescence, 48 h | Potency, µM (titrated, usually from 46.2 µM), inactives show at the top dose activity change, negative = growth inhibition, usual class: inhibitors | 420,000 tested, 12% active; further: nearly all actives have a fitted effect of over 55% in size
#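 Chicken DT40 Tdp1-/- cells complemented with human TDP1, 400 cells/well, exposed to compounds plus 20 nM camptothecin for at least 48 h at 37 C; viability read as ATP content by CellTiter-Glo luminescence.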
# * hit, by the source's call; i = inactive; ? = inconclusive; . = no result shown; [ ] = remark or other dose. Hits are enriched below; roughly 19% of the tested compounds scored in any of these assays. The call rests on the fitted dose curve; in most records, active means well fitted curve in the direction sought with a large enough effect; inconclusive means small, poorly fitted or top-dose-only effect, or another doubt; inactive means no such curve, though single readings can be large; an effect the other way counts as inactive or inconclusive. Unless noted, on the % scale 0 is the no-effect control and ±100 the full control effect; potency means the concentration at half of the fitted maximal effect.
SMILES,HT1080-NT tox,KB-V1 cytotox,TDP1 cell noCPT,KB-3-1 tox,HT1080 IDH1KD tx,TDP1 cell CPT
Cc1ccc[n+](CC(=O)Nc2ccc([N+](=O)[O-])cc2)c1,-13.6%,i,20.6µM*,i,16.4µM*,10.3µM*
O=C(NCC(=O)N1CCN(Cc2c(F)cccc2Cl)CC1)c1cccs1,2.5%,?,?,i,-7.4%,-18.1%
CCCNC(=O)C1CCC(Cn2c(=O)c3sccc3n(CC(=O)N3CCCC3)c2=O)CC1 (centres undefined),.,i,3.7%,i,.,-0.4%
CCOc1ccccc1CNC(=O)Cc1ccc(NC(=O)N2CCCCc3ccccc32)cc1,.,i,9.2µM*,i,.,11.6µM*
COCCCNC(=O)c1ccc(-n2c(-c3ccccc3)cc3c2CCC(C)C3)cc1 (centres undefined),.,.,16.4µM*,.,.,?
CC1C(=O)N(Cc2cn(Cc3ccco3)nn2)CCS(=O)(=O)N1Cc1ccc(-c2ccccc2C(F)(F)F)cc1 (centres undefined),?,i,?,i,?,?
CS(=O)(=O)Nc1ccc(C(=O)Nc2ccc3ccccc3c2)cc1,?,?,5.17µM*,i,-28.6%,2.91µM*
COc1cc(/C=N/n2c(-c3ccccc3)n[nH]c2=S)cc(OC)c1OC,?,i,?,i,?,2.3%
COc1ccccc1N1CCN(C(=O)c2cnn(-c3ccc(F)cc3F)c2C2CCNCC2)CC1,.,?,18.4µM*,i,.,-28.0%
Cc1ccc2c(CN(C)Cc3cccc(Cl)c3)cc(=O)oc2c1C,-27.0%,?,29.1µM*,?,?,?
CC1CCc2c(sc3nc(C4CC4)nc(N4CCN(C(=O)c5ccco5)CC4)c23)C1 (centres undefined),?,?,?,?,23.1µM*,?
CCSc1ncc(Cl)c(C(=O)Nc2ccc(S(=O)(=O)Nc3nccc(C)n3)cc2)n1,.,i,?,i,.,-28.3%
CSc1nc(C(=O)NCc2nc(-c3cccc(NC(=O)c4ccc(C)s4)c3)oc2C)cs1,.,.,-1.7%,.,.,9.0%[9.04 µM]
CC1(C)Cc2cccc(OCC(=O)OCC(=O)NCc3ccccc3)c2O1,2.3%,?,-15.2%,i,-2.6%,-8.7%
